Laboratory results published in PubChem BioAssay AID449762 (Southern Research Specialized Biocontainment Screening …, 2010).
In all, about 330,000 compounds went through this assay and about 1,900 (0.58%) were called active. Another 4% or so got no clear call; they are omitted. These entries were drawn from the full list. Results with a measured potency or affinity are listed apart. Values without a mark were called inactive. Cut-off read from the data, not from the text of the source: inconclusive = inhibition above about 70% without an active follow-up result; inactive = below that.

Experiment: M. tuberculosis growth inhibition, HTS (AID 449762);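 note: bacterial growth assessed after seven days of incubation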
Conditions: M. tuberculosis H37Rv growth inhibition, 7H9 media; at 25 µM; hits give high values

| Structure (SMILES) | inhibition |
| --- | --- |
| CCn1c(=O)cc(SCC(=O)Nc2ccc(OC)c(OC)c2)c2ccccc21 | -7.13% |
| Cc1cc(C)cc(NC(=S)N2CCC(NC(=O)C3CCCCC3)CC2)c1 | -1.01% |
| CCOP(=O)(OCC)C(O)c1cc(OC)c(OC)c(OC)c1 (configuration not stated) | 0.28% |
| Cc1csc(CNc2ncnc3ccc(-c4cccnc4)cc23)c1 | 2.87% |
| Fc1ccc(/C=N/NC2=Nc3cccc4cccc2c34)cc1 | -8.86% |
| C(=N\NC1=Nc2cccc3cccc1c23)/c1ccccc1 | 9.94% |
| CC(=O)c1c(C)[nH]c(C(=O)Nc2cccc(S(=O)(=O)N3CCOCC3)c2)c1C | -28% |
| O=C(O)CNC(=S)NCc1ccccc1 | -1.14% |
| COC(=O)c1[nH]c2cccc(OC)c2c1NC(=O)CN1CCN(c2cccc(OC)c2)C(C)C1 (configuration not stated) | 52.6% |
| CCOC(=O)c1[nH]c2cc(OC)c(OC)cc2c1NC(=O)CN1CCN(c2ccc(OC)cc2)C(C)C1 (configuration not stated) | -2.17% |
| O=C(c1cc2ccccc2oc1=O)N1CCN(Cc2ccc3c(c2)OCO3)CC1 | -3.79% |
| C=C(c1ccccc1O)n1ccnc1 | 0.25% |
| Cc1cccc(C(=O)NNC(=O)c2ccccc2)c1 | -6.62% |
| O=C(COc1ccccc1)NNC(=S)NC(=O)c1ccccc1 | 56.3% |
| Cc1cccc(C(=O)NNC(=O)c2cccc(C)c2)c1 | -16.6% |
| O=C(COc1ccccc1)NNC(=S)NC(=O)c1ccc(Cl)cc1Cl | 55.5% |
| O=C(c1cc(Br)c(Br)s1)N1CCN(C/C=C/c2ccccc2)CC1 | -4.13% |
| OCCOCCn1c(C2CCCN2c2nc(-c3ccc(F)cc3)cs2)nc2cc(C(F)(F)F)ccc21 (configuration not stated) | 2.16% |
| CCOc1ccc(-n2nnc3c(=O)n(C/C=C/c4ccccc4)cnc32)cc1 | -10.8% |
| CC(=O)Nc1ccc(C(=O)CN2C(=O)NC3(CCCCCC3)C2=O)c(F)c1 | -9.64% |
| CC(C)c1ccc(OC(=O)c2cccc(S(=O)(=O)N3CCN(C)CC3)c2)cc1 | 10.8% |
| CC1(C)N=C(N)N=C(N)N1c1cccc(CN)c1 | -3.4% |
| Brc1ccc2ncc(Br)cc2c1 | 2.82% |
| Nc1ccc(Br)cc1Br | -6.59% |
| COC(=O)C1CCN(C(=O)/C=C/c2ccccc2)CC1 | -5.05% |
| Cc1nn(Cc2ccccc2)c(C)c1CNC(=O)[C@H](C)N=C1NS(=O)(=O)c2ccccc21 | 6.6% |
| Cc1cccc(-n2cc(CNCCN3CCOC3=O)c(-c3cccc(F)c3)n2)c1 | 1.99% |
